In all, about 310,000 compounds went through this assay and about 14,000 (4.5%) showed an effect of 50% or more. The effect is printed as a negative number. The sample holds strong results, similar compounds and a random draw of the others, so the mix is not that of the screen.
target: human ether-à-go-go-related gene (hERG) potassium channel (human, UniProt Q12809); test: primary screen, population patch clamp on CHO cells stably expressing hERG; higher = less effect of the substance
Procedure: Briefly, Chinese hamster ovary (CHO) cells stably expressing the hERG channel were dislodged from tissue culture flasks and dispensed into PPC plates. […] During the recording, background leak currents were estimated by a 100 ms step to -80 mV from an initial holding potential of -70 mV and subtracted from the subsequent current measurement. The campaign was conducted in two phases using slight differences in recording protocol. In the first phase, the initial voltage pulse used a 100 ms step to -30 mV from a holding potential of -70 mV, a 2 s conditioning step to +25 mV, and a 2 s test step to -30 mV. During the second phase of the screen, the potential during the conditioning step was raised to +45 mV. In both phases of the campaign, a secondary voltage pulse was applied using the same parameters as the second phase initial pulse. The initial and secondary pulses were applied in the absence of compound, and upon application of 1 μM and 10 μM test concentrations. […]
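Further: peak tail current of the secondary pulse compared with the same well before compound.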

Sequence of human ether-à-go-go-related gene (hERG) potassium channel (Q12809 whole entry, looked up): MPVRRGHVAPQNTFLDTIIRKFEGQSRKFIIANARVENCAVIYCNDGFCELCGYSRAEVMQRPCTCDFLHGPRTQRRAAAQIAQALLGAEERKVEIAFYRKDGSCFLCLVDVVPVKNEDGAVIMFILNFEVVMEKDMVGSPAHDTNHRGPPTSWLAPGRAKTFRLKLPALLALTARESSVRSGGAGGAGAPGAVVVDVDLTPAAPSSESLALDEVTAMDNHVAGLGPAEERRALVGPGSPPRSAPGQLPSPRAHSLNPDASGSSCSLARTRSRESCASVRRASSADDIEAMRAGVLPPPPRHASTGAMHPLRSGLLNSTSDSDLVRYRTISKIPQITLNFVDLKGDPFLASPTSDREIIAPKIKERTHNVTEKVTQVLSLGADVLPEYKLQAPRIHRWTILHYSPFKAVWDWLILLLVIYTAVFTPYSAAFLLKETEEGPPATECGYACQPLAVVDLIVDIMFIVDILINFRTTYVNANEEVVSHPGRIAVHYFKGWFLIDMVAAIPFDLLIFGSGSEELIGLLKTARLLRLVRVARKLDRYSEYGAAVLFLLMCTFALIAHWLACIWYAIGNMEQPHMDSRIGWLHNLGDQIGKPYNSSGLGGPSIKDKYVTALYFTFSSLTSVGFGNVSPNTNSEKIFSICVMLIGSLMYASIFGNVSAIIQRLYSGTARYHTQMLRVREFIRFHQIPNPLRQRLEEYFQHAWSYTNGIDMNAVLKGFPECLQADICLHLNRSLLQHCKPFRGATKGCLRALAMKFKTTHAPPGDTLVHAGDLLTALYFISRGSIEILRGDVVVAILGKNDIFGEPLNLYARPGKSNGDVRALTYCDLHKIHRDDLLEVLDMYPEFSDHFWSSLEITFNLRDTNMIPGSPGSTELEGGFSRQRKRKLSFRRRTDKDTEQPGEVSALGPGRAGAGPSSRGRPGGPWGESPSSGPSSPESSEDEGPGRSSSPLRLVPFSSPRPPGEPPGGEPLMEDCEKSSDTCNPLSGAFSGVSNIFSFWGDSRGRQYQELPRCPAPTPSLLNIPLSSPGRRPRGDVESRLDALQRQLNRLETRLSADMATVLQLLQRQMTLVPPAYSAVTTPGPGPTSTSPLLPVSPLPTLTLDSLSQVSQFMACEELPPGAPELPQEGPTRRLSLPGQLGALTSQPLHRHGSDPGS

| SMILES | hERG current change (%, negative = inhibition) at 10uM |
| --- | --- |
| Cc1ccccc1C(=O)c1cccn1CC(=O)NCCCc1ccccc1 | 9.69% |
| Cc1cccc(NC(=S)Nc2ccc3cn[nH]c3c2)c1 | 1.96% |
| CN(Cc1ccccn1)Cc1cn(Cc2ccccc2)nc1-c1ccc2c(c1)OCO2 | -20.6% |
| CCn1c(NCc2cc(OC)ccc2OC)nc2ccccc21 | -22.8% |
| CC(C)(C)c1nnc(NS(C)(=O)=O)s1 | 8.21% |
| CCN1CCN(c2cc(C)c3cc(NC(=S)N(CC)CC)ccc3n2)CC1 | -43.9% |
| COc1cc(CNc2ccccc2)c([N+](=O)[O-])cc1OC.O=C(O)C(=O)O | -3.72% |
| Cc1ccc(C(=O)N2CCN(c3ccc([N+](=O)[O-])cc3-n3cccc3)CC2)cc1 | -56.4% |
| COc1ccccc1OCC(O)Cn1nc(C)cc1C (stereo not drawn) | 9.76% |
| CCOc1ccc(N(CC(=O)NCC2CCCO2)S(=O)(=O)c2ccc(C)cc2)cc1 (stereo not drawn) | -10.3% |
| Cc1cc(C)c2cc(CN(CCN3CCCC3)C(=O)Nc3ccc(F)cc3)c(=O)[nH]c2c1 | -74.4% |
| Nc1cccc(C(=O)Nc2cccc3ncccc23)c1 | 23.8% |
| Cc1ccc(C(=O)NCc2ccccn2)cc1S(=O)(=O)N1CCOCC1 | 8.99% |
| O=C(Oc1nsnc1N1CCOCC1)N1CCOCC1 | 15.3% |
| O=C(NCc1cccnc1)c1cn(-c2ccccc2)nc1-c1cccs1 | -32% |
| Cc1ccccc1Cn1c(CN2CCc3ccccc3C2)nc2c1c(=O)n(C)c(=O)n2C | -15.9% |
| CO/N=C/c1ccc(Oc2ccc(C)cc2)c([N+](=O)[O-])c1 | 12.1% |
| CCCCn1c2c(c(=O)n(C)c1=O)C(CC(=O)OCC(=O)Nc1cccc(C(F)(F)F)c1)C(=O)N2 (stereo not drawn) | -5.56% |
| CN1C(C(=O)NCc2ccccc2)CC2Cn3c(nc4cc5ccccc5cc43)C21 (stereo not drawn) | -67.9% |
| COc1ccc(C(=S)N2CCN(C)CC2)cc1 | -22.8% |
| CCOC(=O)CC1CCCCN1Cc1cn[nH]c1-c1ccc(F)cc1F (stereo not drawn) | -64.8% |
| Cc1cccc(C(=O)NCCN(C)C)c1.Cl | 8.43% |
| Cc1ccc(Nc2ncnc(N)n2)cc1 | 9.24% |
| O=C(Nc1ccc(-c2nnc3n2CCCCC3)cc1)c1ccco1 | 5.26% |
| CN1CCC(=O)N([C@H](COc2ccccc2)Cc2ccccc2)CC1 | -28.5% |
| CC(C(=O)Nc1cccc([N+](=O)[O-])c1)N1CCN(C/C=C/c2ccccc2)CC1 (stereo not drawn) | -75.6% |
| Cc1cc(C)n(CC(O)COCc2ccco2)n1 (stereo not drawn) | -3.37% |

| SMILES | hERG current change (%, negative = inhibition) at 10uM |
| --- | --- |
| O=c1cc(CN2CCc3ccccc32)c2ccc(O)cc2o1 | -0.218% |
| CCCn1c(N)c(N(CCOC)C(=O)c2cc(C)cc(C)c2)c(=O)[nH]c1=O | 16.4% |
| CCCCn1c(N)c(N(CC(C)C)C(=O)CN2C(=O)c3ccccc3C2=O)c(=O)[nH]c1=O | -7.79% |
| COc1ccccc1C1C2=C(CCCC2=O)N(CC(=O)O)C2=C1C(=O)CCC2 | 15.9% |
| Br.CCOC(=O)CN1C2=NCCCN2c2ccccc21 | 2.95% |
| O=c1[nH]c(=S)n(Cc2ccc(F)cc2)c(O)c1C=NCCCn1ccnc1 | -60.3% |
| O=c1[nH]c(O)c(C=NC2CCN(Cc3ccccc3)CC2)c(=O)[nH]1 | -31.6% |
| Cc1cc(/C=C2/C(=N)N3C(=NC2=O)SN=C3S(C)(=O)=O)c(C)n1-c1ccc(F)cc1 | 47.6% |
| CCN(CC)S(=O)(=O)c1ccc(NC(=O)COC(=O)c2ccc(NC(=O)CC#N)cc2)cc1 | 20.5% |
| C/C=C(\C)C(=O)NCCN1C2=NC[C@H](C(C)C)N2C[C@@H]1Cc1ccc(OC)cc1 | -86.6% |
| Brc1ccc(-c2csc3[n+]2CCCCC3)cc1.[Br-] | -6.25% |
| Cc1cc(=O)oc2cc(OCC(=O)OCC(=O)NC3CC3)ccc12 | 16.4% |
| Cc1ccc(OCc2cc(C(=O)NCc3cn4ccccc4n3)no2)cc1C | -38.7% |
| CCN(CC)c1ccc(CNc2nc3ccccc3n2CCN2CCOCC2)cc1 | -79.5% |
| C[C@@H](C(=O)O)[C@H]1C[C@]1(C)[C@H](NC(=O)OCc1ccccc1)c1ccccc1 | 4.41% |
| CC(C)(/C=N/O)/[N+]([O-])=C/c1ccccc1 | 20.1% |
| COC1CCN(Cc2cn(Cc3ccccc3)nc2-c2cc3ccccc3o2)CC1 | -71.9% |
| O=C(NCC1CCCO1)c1ccccc1-c1nc(-c2ccc(F)cc2)no1 (stereo not drawn) | -31.1% |
| CN(Cc1cccc(F)c1)C(=O)c1cc(S(=O)(=O)N2CCOCC2)ccc1N1CCCC1 | -24.5% |
| OC(CCN1CCOCC1)c1ccccc1 (stereo not drawn) | 4.54% |
| O=C(O)C1=CC2c3ccccc3C1c1ccccc12 | 17.4% |
| Cc1ccc(S(=O)(=O)N(C)C)cc1NC(=O)C1CCCC1 | 2.05% |
| Cc1ccc(C)c(-n2cc(CN3CCNC(=O)CC3)c(-c3ccccc3)n2)c1 | -43.5% |
| Cc1cc(NC(=O)CN2CCC(n3nnc4cc(C(F)(F)F)ccc43)CC2)no1 | -50% |
| CCCCCn1c(=N)n(CC(O)COc2ccccc2OC)c2ccccc21.Cl (stereo not drawn) | -81.1% |
| O=C(N/C(=C\c1ccc(Br)cc1)C(=O)N1CCCC1)c1ccccc1F | -71.8% |
| Cc1ccccc1CN(CC(=O)Nc1cccc([N+](=O)[O-])c1)S(=O)(=O)c1ccc(Cl)cc1 | 15.1% |
